Structures are written as SMILES. Where “and” joins values, the source holds several entries; their conditions need not be identical. Equal values may be shown once. The panel holds about 83,000 compounds, 20% with a hit somewhere; the sample as a whole holds those more often.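 Method: cells in 96-well plates; compound added at one concentration; 48 h incubation; percent growth measured; values under 10 scored active.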 Unmarked numbers belong to inactive results. Calls of active or inactive are those of the source.

Some test systems named below: HCT-15 colon; HT29 colon; SNB-75 CNS; SNB-19 CNS; U251 CNS; PC-3 prostate; SK-MEL-5 melanoma; UACC-62 melanoma; LOX IMVI melanoma; SK-MEL-2 melanoma; EKVX NSCLC; SN12C renal; UO-31 renal; TK-10 renal; ACHN renal; CAKI-1 renal; A498 renal; CCRF-CEM leukemia; MOLT-4 leukemia; SK-MEL-28 melanoma.
Holding throughout (test): NCI-60 one-dose screen, 48 h (100 = growth as untreated, 0 = no growth, -100 = all killed)
Details in all cases: 10 µM unless noted

On to `COc1ccc(-c2cc(-c3cccnc3)nc3sc4c(Cl)nnnc4c23)cc1OC`, for which the growth with HCT-15 colon is 69.9%; with HT29 colon, 87.9%; in the assay on SNB-75 CNS, 81.5%; with SNB-19 CNS, 95.6%; with U251 CNS, 92.1%; in the assay with PC-3 prostate, 81.1%. Besides, the growth in the assay with SK-MEL-5 melanoma is 84.4%; in the assay on UACC-62 melanoma, 81%; in the assay with LOX IMVI melanoma, 36.4%; in the assay on SK-MEL-2 melanoma it was 98.3%; in the assay with EKVX NSCLC, 111%; in the assay with SN12C renal, 92.9%. Further, the growth in the assay with UO-31 renal was 76.3%; in the assay on TK-10 renal it was 129%; in the assay with ACHN renal, 87.4%; in the assay with CAKI-1 renal it was 101%; in the assay with A498 renal, 88.1%; in the assay with CCRF-CEM leukemia it was 33.6%. In the assay on MOLT-4 leukemia, the growth is 49.1%.
Turning to `Cn1cc(-c2csc(-c3c[nH]c4ccc(F)cc34)n2)c2cnccc21`, the growth in the assay with HCT-15 colon was -69.7% (active); with HT29 colon, -52.6% (active); with SNB-75 CNS it was -89.1% (active); with SNB-19 CNS it was 14.3%; in the assay with U251 CNS, -74.6% (active); with PC-3 prostate it was 20.5%. Also, the growth with SK-MEL-5 melanoma is -97% (active); with UACC-62 melanoma it was -78.5% (active); in the assay on LOX IMVI melanoma it was -90.4% (active); in the assay on SK-MEL-2 melanoma, -66.4% (active); with EKVX NSCLC, -28.4% (active); with SN12C renal, -48.5% (active). In addition, the growth in the assay on UO-31 renal was -75.3% (active); with TK-10 renal it was -28% (active); in the assay with ACHN renal it was -54% (active); in the assay on CAKI-1 renal it was -57.8% (active); with A498 renal, 74.8%; in the assay on CCRF-CEM leukemia, -32.3% (active). In the assay with MOLT-4 leukemia, the growth is -34.7% (active).
For the compound `COc1cc(CO)cc2cc3ccccc3nc12`, the growth in the assay on HCT-15 colon was 106%; in the assay on HT29 colon, 103%; in the assay on SNB-75 CNS, 74.7%; with SNB-19 CNS, 97.1%; in the assay on U251 CNS, 99.2%; in the assay with PC-3 prostate it was 104%. The growth in the assay on SK-MEL-5 melanoma was 105%; with UACC-62 melanoma it was 98.7%; in the assay on LOX IMVI melanoma, 100%; in the assay on SK-MEL-28 melanoma, 113%; in the assay on SK-MEL-2 melanoma, 111%; in the assay on EKVX NSCLC it was 102%. For the same compound, the growth in the assay with SN12C renal is 101%; in the assay on TK-10 renal it was 118%; in the assay with ACHN renal, 105%; in the assay with CAKI-1 renal, 93.6%; with A498 renal it was -22.1% (active); in the assay on CCRF-CEM leukemia it was 99.1%. For the same compound, the growth with MOLT-4 leukemia is 99.4%.
In the case of `CN(C)CC1(C)Cc2ccsc2C1O` (configuration not stated), the growth was 108% and 105% in the assay with HCT-15 colon; 104% and 99.1% in the assay with HT29 colon; 110% and 101% in the assay with SNB-75 CNS; 108% and 106% in the assay with SNB-19 CNS; 112% and 103% with U251 CNS; 98.2% and 100% in the assay on PC-3 prostate. The growth was 110% and 107% with SK-MEL-5 melanoma; 109% and 112% in the assay on UACC-62 melanoma; 97.3% and 102% in the assay with LOX IMVI melanoma; 120% and 126% in the assay with SK-MEL-28 melanoma; 108% and 110% in the assay on SK-MEL-2 melanoma; 103% and 92.3% with EKVX NSCLC. Besides, the growth in the assay on SN12C renal was 110% and 111%; in the assay on TK-10 renal, 105% and 94.1%; in the assay with ACHN renal, 99.6% and 106%; in the assay with CAKI-1 renal it was 106% and 103%; with A498 renal it was 97.9% and 95.5%; in the assay on CCRF-CEM leukemia, 94.8%. In addition, the growth in the assay on MOLT-4 leukemia is 99.9% and 86.4%.
For the compound `OCc1cc(CN2CCCCC2)c(O)c2ncccc12`, the growth in the assay on HCT-15 colon is 20%; with HT29 colon, 41.6%; in the assay on SNB-75 CNS, 81.1%; with SNB-19 CNS, 57.3%; in the assay with U251 CNS it was 40.5%; in the assay on PC-3 prostate, 46.9%. The growth in the assay with SK-MEL-5 melanoma is 74.2%; with UACC-62 melanoma, 55.3%; in the assay with LOX IMVI melanoma, 37.3%; in the assay with SK-MEL-28 melanoma it was 60.7%; in the assay with SK-MEL-2 melanoma, 81.3%; with EKVX NSCLC, 65.5%. For the same compound, the growth was 59.9% in the assay on SN12C renal; 31% in the assay on TK-10 renal; 20.7% in the assay with ACHN renal; 91.8% with A498 renal; 29.5% in the assay with CCRF-CEM leukemia; 36% in the assay with MOLT-4 leukemia.
Take `O=C1/C(=C/c2ccc(-c3ccccc3C(F)(F)F)o2)SC(=S)N1CCc1ccc(O)cc1`: the growth is 29.6% in the assay on HCT-15 colon; 14.8% in the assay on HT29 colon; 29.2% in the assay with SNB-75 CNS; 87.8% with SNB-19 CNS; 44.1% with U251 CNS; 48.6% in the assay on PC-3 prostate. The growth was 84.4% in the assay on SK-MEL-5 melanoma; 47% in the assay with UACC-62 melanoma; 41.4% with LOX IMVI melanoma; 69.5% in the assay on SK-MEL-28 melanoma; 70.1% with SK-MEL-2 melanoma; 75.3% with EKVX NSCLC. The growth is 66.6% in the assay on SN12C renal; 83.1% in the assay with TK-10 renal; 66.3% in the assay on ACHN renal; 33.8% with CAKI-1 renal; 79.1% in the assay with A498 renal; 11.9% with CCRF-CEM leukemia. Also, the growth in the assay with MOLT-4 leukemia was 17.5%.
Regarding `CCOC(=O)c1ccc(Nc2ncnc3c2cnn3-c2cccc(F)c2)cc1`, the growth in the assay with HCT-15 colon is 102%; with HT29 colon, 103%; in the assay on SNB-75 CNS, 82.1%; in the assay on SNB-19 CNS, 96.9%; with U251 CNS it was 98%; with PC-3 prostate, 97.3%. The growth with SK-MEL-5 melanoma was 101%; with UACC-62 melanoma, 92.6%; with LOX IMVI melanoma, 93.2%; in the assay with SK-MEL-28 melanoma, 110%; in the assay on SK-MEL-2 melanoma it was 114%; in the assay on EKVX NSCLC, 97.5%. In addition, the growth in the assay with SN12C renal was 95%; with TK-10 renal it was 115%; in the assay with ACHN renal it was 96.5%; with CAKI-1 renal, 84.8%; in the assay on A498 renal, 99%; with CCRF-CEM leukemia it was 95.6%. In addition, the growth with MOLT-4 leukemia is 99.2%.

The values are drawn from PubChem BioAssay (NCI).
